In ChEMBL document CHEMBL2218924, “A broad activity screen in support of a chemogenomic map for kinase signalling research and drug discovery” (Biochem J, 2013) one finds residual activity data, which are given here for seven molecules.

Assay [1] concerns the target ALK tyrosine kinase receptor (Homo sapiens) (UniProt Q9UM73). The note with it: at 10 µM.
Assay [2] has as its target T1, Activin receptor type-1B (Homo sapiens) (UniProt P36896).
T1 sequence (whole entry): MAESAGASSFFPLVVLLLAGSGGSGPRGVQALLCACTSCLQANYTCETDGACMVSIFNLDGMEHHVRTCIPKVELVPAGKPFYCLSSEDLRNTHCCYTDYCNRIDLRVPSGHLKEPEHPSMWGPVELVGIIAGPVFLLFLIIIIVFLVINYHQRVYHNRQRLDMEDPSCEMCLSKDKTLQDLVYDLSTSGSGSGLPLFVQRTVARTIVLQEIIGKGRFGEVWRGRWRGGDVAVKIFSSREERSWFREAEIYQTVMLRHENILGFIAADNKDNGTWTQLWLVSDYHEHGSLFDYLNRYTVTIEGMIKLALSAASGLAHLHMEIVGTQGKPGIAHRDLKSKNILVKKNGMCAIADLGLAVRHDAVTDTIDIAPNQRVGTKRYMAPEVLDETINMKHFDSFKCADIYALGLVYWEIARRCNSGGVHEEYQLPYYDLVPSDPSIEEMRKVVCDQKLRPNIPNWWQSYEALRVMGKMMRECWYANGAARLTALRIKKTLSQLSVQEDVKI
The settings on record: at 1 µM.

The target in assay [3] is T1, Activin receptor type-1B (Homo sapiens). The note with it: at 10 µM.
In assay [4] the target is T2, AMP-activated protein kinase (AMPK) alpha-1/beta-1/gamma-1 (Homo sapiens) (UniProt P54619+Q9Y478+Q13131). The note with it: at 1 µM.
The target in assay [5] is T2, AMP-activated protein kinase (AMPK) alpha-1/beta-1/gamma-1 (Homo sapiens). The settings on record: at 10 µM.
The target in assay [6] is T3, AMP-activated protein kinase, AMPK (Homo sapiens) (UniProt P54646+O43741+P54619+Q9UGJ0+Q9Y478+Q13131+Q9UGI9). The note with it: at 1 µM.
Assay [7] concerns the target T3, AMP-activated protein kinase, AMPK (Homo sapiens). The settings on record: at 10 µM.
Assay [8] addresses T4, NUAK family SNF1-like kinase 1 (Homo sapiens) (UniProt O60285).
T4 sequence (whole entry): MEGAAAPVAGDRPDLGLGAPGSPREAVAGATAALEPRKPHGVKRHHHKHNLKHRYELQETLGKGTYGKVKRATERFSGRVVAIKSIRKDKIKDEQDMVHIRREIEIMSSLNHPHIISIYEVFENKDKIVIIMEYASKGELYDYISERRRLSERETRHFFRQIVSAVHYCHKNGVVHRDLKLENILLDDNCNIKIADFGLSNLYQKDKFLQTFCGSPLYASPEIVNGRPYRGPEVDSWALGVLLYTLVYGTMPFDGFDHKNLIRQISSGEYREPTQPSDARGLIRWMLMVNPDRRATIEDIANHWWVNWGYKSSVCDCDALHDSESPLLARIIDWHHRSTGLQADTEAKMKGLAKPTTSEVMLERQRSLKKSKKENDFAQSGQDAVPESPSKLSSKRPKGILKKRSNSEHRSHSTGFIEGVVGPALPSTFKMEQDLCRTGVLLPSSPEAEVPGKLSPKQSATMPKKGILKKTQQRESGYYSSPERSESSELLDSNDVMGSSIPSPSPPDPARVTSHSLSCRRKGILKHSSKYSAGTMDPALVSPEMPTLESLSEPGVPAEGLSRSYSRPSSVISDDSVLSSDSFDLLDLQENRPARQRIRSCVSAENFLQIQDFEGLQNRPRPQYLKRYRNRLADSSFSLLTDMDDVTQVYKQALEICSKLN
The note with it: at 1 µM.

Assay [9] concerns the target T4, NUAK family SNF1-like kinase 1 (Homo sapiens). The settings on record: at 10 µM.
The target in assay [10] is T5, Mitogen-activated protein kinase kinase kinase 5 (Homo sapiens) (UniProt Q99683).
T5 sequence (whole entry): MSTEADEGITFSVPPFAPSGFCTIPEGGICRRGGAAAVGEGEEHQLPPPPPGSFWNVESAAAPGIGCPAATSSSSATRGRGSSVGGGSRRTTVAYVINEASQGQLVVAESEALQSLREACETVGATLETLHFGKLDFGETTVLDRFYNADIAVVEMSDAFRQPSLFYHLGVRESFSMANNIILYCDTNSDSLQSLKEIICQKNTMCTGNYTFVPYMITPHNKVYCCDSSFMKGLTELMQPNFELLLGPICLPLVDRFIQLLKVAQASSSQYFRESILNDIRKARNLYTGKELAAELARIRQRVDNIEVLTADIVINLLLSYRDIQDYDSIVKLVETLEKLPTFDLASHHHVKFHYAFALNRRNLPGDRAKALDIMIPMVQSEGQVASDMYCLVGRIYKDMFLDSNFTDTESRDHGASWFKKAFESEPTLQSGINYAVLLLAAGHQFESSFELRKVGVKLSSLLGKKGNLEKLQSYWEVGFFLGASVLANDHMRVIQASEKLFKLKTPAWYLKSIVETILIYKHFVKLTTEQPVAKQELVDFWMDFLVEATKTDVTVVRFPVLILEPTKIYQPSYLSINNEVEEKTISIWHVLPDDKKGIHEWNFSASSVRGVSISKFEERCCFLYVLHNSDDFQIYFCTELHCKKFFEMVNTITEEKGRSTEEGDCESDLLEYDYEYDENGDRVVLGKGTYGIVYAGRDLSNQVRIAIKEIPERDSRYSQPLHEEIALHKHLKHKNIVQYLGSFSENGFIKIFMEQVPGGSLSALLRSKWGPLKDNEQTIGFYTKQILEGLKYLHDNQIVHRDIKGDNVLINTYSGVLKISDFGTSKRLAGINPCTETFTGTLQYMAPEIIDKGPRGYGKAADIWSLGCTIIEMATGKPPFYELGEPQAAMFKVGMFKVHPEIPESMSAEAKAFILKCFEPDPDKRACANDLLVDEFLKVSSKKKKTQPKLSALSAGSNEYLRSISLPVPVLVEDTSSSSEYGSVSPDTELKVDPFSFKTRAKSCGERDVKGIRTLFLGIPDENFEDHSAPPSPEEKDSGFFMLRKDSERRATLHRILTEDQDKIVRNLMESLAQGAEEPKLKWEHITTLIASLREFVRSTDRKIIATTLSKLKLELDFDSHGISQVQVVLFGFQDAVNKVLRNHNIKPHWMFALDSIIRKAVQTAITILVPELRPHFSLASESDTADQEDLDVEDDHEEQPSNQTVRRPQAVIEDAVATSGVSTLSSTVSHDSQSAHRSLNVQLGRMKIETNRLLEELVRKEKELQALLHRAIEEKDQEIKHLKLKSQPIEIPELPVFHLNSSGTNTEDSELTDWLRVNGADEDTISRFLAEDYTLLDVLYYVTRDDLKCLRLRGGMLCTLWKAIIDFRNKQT
The note with it: at 1 µM.

Assay [11] addresses Platelet-derived growth factor receptor alpha (Homo sapiens) (UniProt P16234). The note with it: at 1 µM.
For assay [12] the target is unchanged. The note with it: at 10 µM.
The target of assay [13] is Platelet-derived growth factor receptor beta (Homo sapiens) (UniProt P09619). The note with it: at 1 µM.
Assay [14] shares this target. The note with it: at 10 µM.
The target of assay [15] is T6, 3-phosphoinositide-dependent protein kinase 1 (Homo sapiens) (UniProt O15530).
T6 sequence (whole entry): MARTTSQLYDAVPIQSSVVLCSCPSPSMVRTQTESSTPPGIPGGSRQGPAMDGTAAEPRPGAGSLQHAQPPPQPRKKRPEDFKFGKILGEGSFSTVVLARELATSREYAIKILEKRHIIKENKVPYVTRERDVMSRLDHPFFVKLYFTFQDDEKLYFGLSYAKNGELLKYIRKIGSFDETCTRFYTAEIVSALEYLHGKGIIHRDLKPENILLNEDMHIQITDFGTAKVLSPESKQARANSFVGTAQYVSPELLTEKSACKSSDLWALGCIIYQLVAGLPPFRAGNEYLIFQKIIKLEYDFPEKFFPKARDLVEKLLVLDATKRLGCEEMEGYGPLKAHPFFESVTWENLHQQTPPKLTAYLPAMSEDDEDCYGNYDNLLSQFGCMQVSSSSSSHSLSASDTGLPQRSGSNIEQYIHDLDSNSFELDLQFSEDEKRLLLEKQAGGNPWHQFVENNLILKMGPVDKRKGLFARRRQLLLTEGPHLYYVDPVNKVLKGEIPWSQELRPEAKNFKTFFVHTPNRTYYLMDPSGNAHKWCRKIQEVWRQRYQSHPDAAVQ
The note with it: at 1 µM.

In assay [16] the target is T6, 3-phosphoinositide-dependent protein kinase 1 (Homo sapiens). The settings on record: at 10 µM.
The target of assay [17] is cAMP-dependent protein kinase catalytic subunit alpha (Homo sapiens) (UniProt P17612). The note with it: at 1 µM.
The target is the same in assay [18]. The note with it: at 10 µM.
The target in assay [19] is RAC-gamma serine/threonine-protein kinase (Homo sapiens) (UniProt Q9Y243). The note with it: at 1 µM.
For assay [20] the target is unchanged. The note with it: at 10 µM.

Sequence of Platelet-derived growth factor receptor alpha (Homo sapiens) (P16234 whole entry): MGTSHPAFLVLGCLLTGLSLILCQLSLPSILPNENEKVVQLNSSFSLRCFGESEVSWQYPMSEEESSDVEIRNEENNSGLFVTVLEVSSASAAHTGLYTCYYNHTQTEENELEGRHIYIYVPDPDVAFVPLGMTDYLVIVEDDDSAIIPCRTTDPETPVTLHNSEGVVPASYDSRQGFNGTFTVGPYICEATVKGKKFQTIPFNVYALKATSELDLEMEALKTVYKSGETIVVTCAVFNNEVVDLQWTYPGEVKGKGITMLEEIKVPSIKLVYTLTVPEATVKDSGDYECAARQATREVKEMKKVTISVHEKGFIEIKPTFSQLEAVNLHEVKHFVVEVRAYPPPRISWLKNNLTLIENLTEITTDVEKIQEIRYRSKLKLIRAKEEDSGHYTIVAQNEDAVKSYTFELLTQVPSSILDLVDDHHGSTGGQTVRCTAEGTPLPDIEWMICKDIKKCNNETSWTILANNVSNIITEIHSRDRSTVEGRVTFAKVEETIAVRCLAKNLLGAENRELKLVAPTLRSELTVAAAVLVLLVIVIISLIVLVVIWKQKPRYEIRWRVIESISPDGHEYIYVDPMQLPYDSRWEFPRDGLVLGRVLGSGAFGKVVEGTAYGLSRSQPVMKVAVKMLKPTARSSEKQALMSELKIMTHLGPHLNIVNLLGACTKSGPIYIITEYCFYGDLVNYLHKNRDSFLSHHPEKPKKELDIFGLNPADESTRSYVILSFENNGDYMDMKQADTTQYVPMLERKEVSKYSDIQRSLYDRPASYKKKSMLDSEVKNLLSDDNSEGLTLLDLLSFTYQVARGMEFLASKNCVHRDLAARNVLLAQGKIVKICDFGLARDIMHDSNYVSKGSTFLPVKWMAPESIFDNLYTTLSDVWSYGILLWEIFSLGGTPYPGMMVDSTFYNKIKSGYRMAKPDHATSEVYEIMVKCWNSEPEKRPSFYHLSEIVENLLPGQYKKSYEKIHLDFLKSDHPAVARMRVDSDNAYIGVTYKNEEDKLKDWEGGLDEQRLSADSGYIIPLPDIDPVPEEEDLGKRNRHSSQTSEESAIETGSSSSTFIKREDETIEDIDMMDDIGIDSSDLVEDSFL
T2 sequence (P54619 whole entry): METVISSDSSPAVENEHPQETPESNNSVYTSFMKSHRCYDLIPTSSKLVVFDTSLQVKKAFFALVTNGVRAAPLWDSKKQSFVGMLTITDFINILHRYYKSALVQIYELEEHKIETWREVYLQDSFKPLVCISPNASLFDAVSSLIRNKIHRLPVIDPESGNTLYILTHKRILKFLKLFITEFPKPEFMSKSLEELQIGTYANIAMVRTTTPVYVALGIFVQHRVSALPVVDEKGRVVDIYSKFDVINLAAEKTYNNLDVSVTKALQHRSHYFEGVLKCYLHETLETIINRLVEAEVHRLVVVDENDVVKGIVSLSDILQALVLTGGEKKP
T2 sequence (Q13131 whole entry partner): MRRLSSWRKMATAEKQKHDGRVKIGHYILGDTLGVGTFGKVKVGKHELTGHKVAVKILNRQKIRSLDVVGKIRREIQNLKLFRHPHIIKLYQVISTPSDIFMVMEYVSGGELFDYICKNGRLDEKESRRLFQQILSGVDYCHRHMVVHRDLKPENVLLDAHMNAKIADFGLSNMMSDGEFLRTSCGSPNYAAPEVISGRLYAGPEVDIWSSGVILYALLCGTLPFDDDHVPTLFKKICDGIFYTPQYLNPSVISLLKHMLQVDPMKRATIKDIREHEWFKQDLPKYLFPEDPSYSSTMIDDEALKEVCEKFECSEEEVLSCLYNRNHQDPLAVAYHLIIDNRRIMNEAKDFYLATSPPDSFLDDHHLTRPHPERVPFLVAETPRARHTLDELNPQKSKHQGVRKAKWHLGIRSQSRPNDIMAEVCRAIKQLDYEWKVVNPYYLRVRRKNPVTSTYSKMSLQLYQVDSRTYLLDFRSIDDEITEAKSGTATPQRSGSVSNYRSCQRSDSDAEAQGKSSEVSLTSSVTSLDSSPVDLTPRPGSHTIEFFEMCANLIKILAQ
T2 sequence (Q9Y478 2-270 partner limits assumed): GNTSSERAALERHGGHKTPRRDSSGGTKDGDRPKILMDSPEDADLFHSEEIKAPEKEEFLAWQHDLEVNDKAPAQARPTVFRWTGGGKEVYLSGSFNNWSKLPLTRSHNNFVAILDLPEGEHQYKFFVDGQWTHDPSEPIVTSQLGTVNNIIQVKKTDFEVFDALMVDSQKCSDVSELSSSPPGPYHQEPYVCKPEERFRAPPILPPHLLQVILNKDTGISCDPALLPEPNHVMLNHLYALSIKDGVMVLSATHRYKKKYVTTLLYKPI
Sequence of Platelet-derived growth factor receptor beta (Homo sapiens) (P09619 whole entry): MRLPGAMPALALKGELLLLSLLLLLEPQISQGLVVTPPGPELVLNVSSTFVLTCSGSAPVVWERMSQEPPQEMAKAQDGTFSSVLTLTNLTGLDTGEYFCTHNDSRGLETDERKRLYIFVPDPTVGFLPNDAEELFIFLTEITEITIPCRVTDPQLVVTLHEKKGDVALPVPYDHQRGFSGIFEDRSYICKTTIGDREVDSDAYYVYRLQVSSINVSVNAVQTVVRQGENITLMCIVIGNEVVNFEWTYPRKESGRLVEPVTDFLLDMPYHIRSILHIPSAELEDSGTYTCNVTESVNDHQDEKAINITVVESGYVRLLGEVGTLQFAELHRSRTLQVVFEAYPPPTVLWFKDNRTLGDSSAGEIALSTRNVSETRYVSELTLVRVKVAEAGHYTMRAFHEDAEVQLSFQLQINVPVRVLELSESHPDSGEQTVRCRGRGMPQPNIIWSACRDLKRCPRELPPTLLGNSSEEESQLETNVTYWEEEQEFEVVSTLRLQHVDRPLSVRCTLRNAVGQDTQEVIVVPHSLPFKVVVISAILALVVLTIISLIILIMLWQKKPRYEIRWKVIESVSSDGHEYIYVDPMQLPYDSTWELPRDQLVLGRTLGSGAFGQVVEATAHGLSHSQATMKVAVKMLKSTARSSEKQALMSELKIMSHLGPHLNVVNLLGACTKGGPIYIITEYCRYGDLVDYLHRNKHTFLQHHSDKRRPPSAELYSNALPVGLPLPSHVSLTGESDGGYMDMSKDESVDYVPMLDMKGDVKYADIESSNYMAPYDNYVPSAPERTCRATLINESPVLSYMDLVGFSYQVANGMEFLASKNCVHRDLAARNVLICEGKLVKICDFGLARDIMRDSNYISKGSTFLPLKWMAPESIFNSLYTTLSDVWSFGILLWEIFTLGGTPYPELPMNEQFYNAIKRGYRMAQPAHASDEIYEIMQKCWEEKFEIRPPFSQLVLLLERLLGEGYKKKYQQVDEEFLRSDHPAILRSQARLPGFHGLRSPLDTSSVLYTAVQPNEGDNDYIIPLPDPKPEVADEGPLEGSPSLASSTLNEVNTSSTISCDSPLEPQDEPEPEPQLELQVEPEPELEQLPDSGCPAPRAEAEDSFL
Sequence of RAC-gamma serine/threonine-protein kinase (Homo sapiens) (Q9Y243 whole entry): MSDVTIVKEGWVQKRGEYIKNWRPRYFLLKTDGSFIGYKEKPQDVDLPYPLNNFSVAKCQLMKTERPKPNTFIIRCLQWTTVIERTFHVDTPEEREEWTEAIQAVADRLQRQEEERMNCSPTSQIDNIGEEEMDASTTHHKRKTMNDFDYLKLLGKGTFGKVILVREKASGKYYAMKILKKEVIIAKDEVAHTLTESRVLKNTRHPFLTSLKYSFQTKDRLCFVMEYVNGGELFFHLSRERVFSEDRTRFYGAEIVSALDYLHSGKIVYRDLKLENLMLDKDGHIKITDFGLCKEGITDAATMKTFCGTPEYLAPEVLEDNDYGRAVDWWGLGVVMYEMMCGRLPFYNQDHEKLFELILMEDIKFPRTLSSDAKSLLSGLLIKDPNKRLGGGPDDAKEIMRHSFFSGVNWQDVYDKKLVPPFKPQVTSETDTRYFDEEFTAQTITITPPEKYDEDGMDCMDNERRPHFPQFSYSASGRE

`O=c1c2ccccc2[nH]c(=S)n1CCN1CCC(=C(c2ccc(F)cc2)c2ccc(F)cc2)CC1`: the residual activity in [1] was 73%; in [2], 149%; in assay [3], 111%; in [4], 101%; in assay [5], 84%; in assay [6], 97%. Moreover, the residual activity in [7] came out at 74%; in [8], 90%; in [9], 120%; in assay [10], 106%; in [11] it was 105%; in assay [12], 97%. Moreover, the residual activity in [13] is 106%; in assay [14], 85%; in assay [15] it was 116%; in assay [16], 111%; in assay [17], 92%; in assay [18], 114%. Besides, the residual activity was 93% in assay [19] and 40% in assay [20].
Turning to `CC(=O)c1ccc(N2CCOCC2)cc1O`, the residual activity is 93% in [1]; 129% in assay [2]; 106% in assay [3]; 102% in assay [4]; 90% in assay [5]; 97% in assay [8]. In addition, the residual activity in [9] was 92%; in [10], 92%; in assay [12], 107%; in [13] it was 112%; in [14] it was 105%; in assay [17] it was 87%. The residual activity in assay [18] was found to be 96%; in assay [19] it was 106%; in assay [20] it was 104%.
As to `Cc1cccc(-c2[nH]c(C(C)(C)C)nc2-c2ccc3c(c2)OCO3)n1`, the residual activity in assay [1] is 102%; in assay [2], 1%; in [3] it was -6%; in [4] it was 102%; in [5] it was 83%; in assay [6] it was 106%. Further, the residual activity in assay [7] stood at 78%; in [8], 102%; in assay [9], 88%; in assay [10], 83%; in assay [17], 87%; in [18], 91%.
In the case of `c1ccc(-c2n[nH]c3c2oc2ccccc23)cc1`, the residual activity in assay [1] turned out to be 32%; in assay [2], 134%; in assay [3], 99%; in assay [4], 89%; in assay [5] it was 49%; in [6] it was 91%. For the same molecule, the residual activity in assay [7] was found to be 47%; in assay [8], 89%; in assay [9], 65%; in [10] it was 95%; in [11], 33%; in assay [12], 5%. In addition, the residual activity is 70% in assay [17] and 90% in [19].
Consider `CCN(CC)C(=O)c1ccc(Nc2nc(OCC3CCCCC3)c3nc[nH]c3n2)cc1`, for which the residual activity in assay [1] amounted to 6%; in [4], 35%; in [5], 6%; in assay [6] it was 22%; in [7] it was 5%; in assay [8] it was 2%. Moreover, the residual activity in assay [9] amounted to 4%; in assay [10] it was 80%; in [11] it was 65%; in [12], 18%; in [13], 63%; in [14], 14%. Also, the residual activity in [15] amounted to 20%; in assay [16], 3%; in assay [17] it was 80%; in [18], 52%; in assay [20], 40%.
For the molecule `COc1ccc(S(=O)(=O)N(CCO)c2ccccc2CN(C)C/C=C/c2ccc(Cl)cc2)cc1`, the residual activity in assay [1] was 59%; in assay [2] it was 96%; in assay [3] it was 102%; in [4] it was 104%; in assay [5], 76%; in [6], 99%. The residual activity in assay [7] stood at 74%; in assay [8] it was 100%; in assay [9], 75%; in assay [10] it was 94%; in assay [11], 109%; in assay [12], 95%. Further, the residual activity is 109% in assay [13]; 104% in [14]; 119% in assay [15]; 114% in assay [16]; 105% in assay [17]; 104% in assay [19]. The residual activity in [20] was 56%.
Take `O=C1Nc2ccc(Br)cc2/C1=C\c1cc2c([nH]1)CCCC2`: the residual activity is 112% in assay [1]; 112% in assay [2]; 101% in assay [3]; 76% in assay [4]; 60% in assay [5]; 70% in assay [8]. In addition, the residual activity was determined as 74% in [9]; 34% in assay [11]; 23% in assay [12]; 74% in [13]; 51% in [14]; 109% in assay [15]. Also, the residual activity in [16] stood at 99%; in assay [17], 108%; in assay [18], 80%; in assay [19] it was 105%.
